This note sets out measurements from PubChem BioAssay (NCI).

Test systems include NCI-H23 lung; NCI-H226 lung; NCI-H322M lung; HOP-62 NSCLC; NCI-H460 lung; HOP-92 NSCLC; NCI-H522 lung; A549/ATCC NSCLC; 786-0 renal; COLO 205 colon.
Experiment in all cases: NCI-60 one-dose screen, 48 h (100 = growth as untreated, 0 = no growth, -100 = all killed)
Conditions in all cases: 10 µM unless noted

About 83,000 compounds went through this panel and 20% of them were active in at least one assay; those are over-represented in the sample as a whole.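 Compound tested at a single concentration for 48 hours in 96-well plates; a percent growth value below 10 was scored as active.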 A number with no mark means an inactive call. Calls of active or inactive are those of the source.

For the molecule `CC(=O)OC1CCC2(C)C(CCC3C2CC(=O)C2(C)C3CC(Sc3ccc(N(CCCl)CCCl)cc3)C2C(C)=O)C1` (stereo not given), the growth with NCI-H23 lung is 97.3%; with NCI-H226 lung, 83.7%; in the experiment on NCI-H322M lung it was 104%; with HOP-62 NSCLC, 108%; with NCI-H460 lung, 32.5%; in the experiment on HOP-92 NSCLC, 109%. Moreover, the growth in the experiment on NCI-H522 lung is 83%; in the experiment on A549/ATCC NSCLC, 55.6%; in the experiment with 786-0 renal it was 82.6%; with COLO 205 colon, 9.14% (active).
Regarding `COc1cc2c(cc1OCCCCn1c(-c3cccs3)nc3ccccc31)N=C[C@@H]1CCCN1C2=O`, the growth is -37.9% (active) in the experiment on NCI-H23 lung; -34.7% (active) in the experiment with NCI-H226 lung; -30.5% (active) in the experiment with NCI-H322M lung; 17.7% in the experiment with HOP-62 NSCLC; -4.31% (active) in the experiment on NCI-H460 lung; -64.6% (active) with HOP-92 NSCLC. Further, the growth with NCI-H522 lung was -27.4% (active); with A549/ATCC NSCLC, -7.19% (active); in the experiment on 786-0 renal, 1.78% (active); in the experiment with COLO 205 colon it was -73.5% (active).
Take `COC(=O)[C@@H](C)C[C@H](Cc1ccccc1)NC(=O)c1csc([C@@H](C[C@H](C(C)C)N(C)C(=O)[C@H](C)NC(=O)[C@H]2CCCCN2C)OC(C)=O)n1`: the growth is 46% in the experiment on NCI-H23 lung; 61% in the experiment with NCI-H226 lung; 40.6% with NCI-H322M lung; 32.6% in the experiment on HOP-62 NSCLC; 12% with NCI-H460 lung; 40.4% with HOP-92 NSCLC. Besides, the growth was 8.96% (active) in the experiment with NCI-H522 lung, 46.6% with A549/ATCC NSCLC, 35% in the experiment with 786-0 renal and -16.2% (active) in the experiment with COLO 205 colon.
As to `COC(=O)[C@@H](C)C[C@H](Cc1ccccc1)NC(=O)c1csc([C@@H](C[C@H](C(C)C)N(C)C(=O)[C@@H](NC(=O)[C@H]2CCCN2C)C2CC2)OC(C)=O)n1`, the growth is 23.5% in the experiment with NCI-H23 lung; 24.1% in the experiment on NCI-H226 lung; 50.9% in the experiment on NCI-H322M lung; 12.2% in the experiment with HOP-62 NSCLC; 3.65% (active) with NCI-H460 lung; -6.22% (active) with HOP-92 NSCLC. In addition, the growth is -9.59% (active) in the experiment on NCI-H522 lung, 13.2% with A549/ATCC NSCLC, 15.6% with 786-0 renal and -63.1% (active) in the experiment on COLO 205 colon.
With `CC[C@H](C)[C@H](NC(=O)c1nccn1C)C(=O)N(C)[C@H](C[C@@H](OC(C)=O)c1nc(C(=O)N[C@@H](Cc2ccccc2)C[C@H](C)C(=O)OC)cs1)C(C)C`, the growth in the experiment on NCI-H23 lung was 29.8%; in the experiment with NCI-H226 lung, 37.1%; in the experiment with NCI-H322M lung, 43.9%; in the experiment with HOP-62 NSCLC, 16.6%; in the experiment on NCI-H460 lung, 9.82% (active); with HOP-92 NSCLC, 29.9%. For the same molecule, the growth was -26.7% (active) in the experiment with NCI-H522 lung, 25.2% with A549/ATCC NSCLC, 30.8% with 786-0 renal and -12.8% (active) in the experiment with COLO 205 colon.
For `O=[N+]([O-])c1ccc([Se]C2CCCCC2Cl)c([N+](=O)[O-])c1` (stereo not given), the growth with NCI-H23 lung was 40.3%; in the experiment on NCI-H226 lung, 73.5%; with NCI-H322M lung, 55.7%; with HOP-62 NSCLC, 7.16% (active); in the experiment with NCI-H460 lung it was 57.7%; with HOP-92 NSCLC, 53.8%. Further, the growth with NCI-H522 lung is 63.3%; in the experiment with A549/ATCC NSCLC, 45.5%; in the experiment with 786-0 renal, 128%; in the experiment on COLO 205 colon, 102%.
Take `C[C@]12CCc3sc(NCCc4ccccc4)nc3C1=CC[C@@H]1[C@@H]2CC[C@]2(C)C(=O)CC[C@@H]12`: the growth in the experiment with NCI-H23 lung is 66.6%; in the experiment on NCI-H226 lung, 84.1%; with NCI-H322M lung it was 91.9%; with HOP-62 NSCLC, 102%; in the experiment on NCI-H460 lung it was 72.8%; with HOP-92 NSCLC, 66.4%. For the same molecule, the growth is 44.1% with NCI-H522 lung, 87.8% in the experiment on A549/ATCC NSCLC, 4.36% (active) in the experiment with 786-0 renal and 90.6% with COLO 205 colon.
In the case of `CCCCCCCCCCCCCCCCCC1OC[C@H](COC(=O)O[C@@H](C(=O)O[C@H]2C[C@@]3(O)[C@@H](OC(=O)c4ccccc4)[C@@H]4[C@]5(OC(C)=O)CO[C@@H]5C[C@H](O)[C@@]4(C)C(=O)[C@H](OC(C)=O)C(=C2C)C3(C)C)[C@@H](NC(=O)c2ccccc2)c2ccccc2)O1` (stereo not given in full), the growth with NCI-H23 lung was 42.7%; in the experiment on NCI-H226 lung, 94.3%; in the experiment on NCI-H322M lung, 47.4%; with HOP-62 NSCLC, 66.3%; in the experiment with NCI-H460 lung, 20.9%; with HOP-92 NSCLC, 75%. In addition, the growth is 60.2% in the experiment with NCI-H522 lung, 43.9% with A549/ATCC NSCLC, 91.2% with 786-0 renal and 13.3% with COLO 205 colon.
Take `C[C@]12C[C@@H](CO)[C@H](O)C[C@@H]1CC[C@@H]1[C@@H]2CC[C@]2(C)[C@@H](O)CC[C@@H]12`: the growth in the experiment with NCI-H23 lung was 102%; with NCI-H226 lung it was 102%; in the experiment with NCI-H322M lung it was 91.1%; in the experiment with HOP-62 NSCLC, 107%; in the experiment on NCI-H460 lung, 106%; in the experiment with HOP-92 NSCLC it was 87.3%. The growth is 77.7% in the experiment on NCI-H522 lung, 99.7% in the experiment on A549/ATCC NSCLC, 102% with 786-0 renal and 108% in the experiment on COLO 205 colon.
With `Clc1ccc2nnnn2n1`, the growth with NCI-H23 lung was 54.4%; with NCI-H226 lung, 66.6%; in the experiment on NCI-H322M lung it was 85.2%; with HOP-62 NSCLC, 55.7%; with NCI-H460 lung, 20.7%; in the experiment with HOP-92 NSCLC, -3.54% (active). For the same molecule, the growth in the experiment with NCI-H522 lung was 13.2%; in the experiment with A549/ATCC NSCLC, 77.3%; in the experiment with 786-0 renal it was 23%; in the experiment with COLO 205 colon, -77.3% (active).
Regarding `CCCC[C@H](NC(=O)[C@H]1CCCN1C)C(=O)N(C)[C@H](C[C@@H](OC(C)=O)c1nc(C(=O)N[C@@H](Cc2ccccc2)C[C@H](C)C(=O)OCC)cs1)C(C)C`, the growth with NCI-H23 lung was 24.4%; with NCI-H226 lung it was 37.2%; in the experiment on NCI-H322M lung it was 33.3%; with HOP-62 NSCLC, 21.8%; with NCI-H460 lung, 7.53% (active); with HOP-92 NSCLC, 7.16% (active). The growth in the experiment on NCI-H522 lung is -12.1% (active); in the experiment on A549/ATCC NSCLC it was 8.16% (active); in the experiment with 786-0 renal it was 3.94% (active); with COLO 205 colon it was -66.7% (active).
`CC12CC(=O)C3(SC#N)C(CCC4=CC(=O)CCC43C)C1CCC2=O` (stereo not given): the growth in the experiment on NCI-H23 lung was 99.1%; with NCI-H226 lung it was 94.1%; in the experiment on NCI-H322M lung it was 96%; in the experiment with HOP-62 NSCLC, 106%; in the experiment on NCI-H460 lung it was 96.2%; with HOP-92 NSCLC it was 90.7%. In addition, the growth was -3.58% (active) in the experiment with NCI-H522 lung, 107% in the experiment with A549/ATCC NSCLC, 90% with 786-0 renal and 66% in the experiment on COLO 205 colon.
